Data published in PubChem BioAssay (Tox21).
Results filed as inconclusive are left out. Where a call stands in place of a potency, no number is given. Calls of active or inactive are those of the source. Calls come from the whole dose curve; as a rule, active = well fitted cell-killing curve with a large enough effect in the repeat runs; inconclusive = weak or mixed curves; inactive = no such curve, though single readings can be large or run the other way.

Test: qHTS assay to identify small molecule antagonists of the androgen receptor (AR) signaling pathway - cell viability counter screen (AID 743033; note: nearly all actives have a fitted effect of over 45% in size)
Conditions: AR-bla HEK293 viability, CellTiter-Glo luminescence, 16 h; series mostly up to 58.5 µM
Description: National Center for Advancing Translational Sciences [NCATS]
NIH Chemical Genomics Center [NCGC]
U.S. Environmental Protection Agency [EPA]
National Institutes of Environmental Health Sciences [NIEHS]
National Toxicology Program [NTP]
U.S. Food and Drug Administration [FDA]
Androgen receptor (AR), a nuclear hormone receptor, plays a critical role in AR-dependent prostate cancer and other androgen related diseases. Endocrine disrupting chemicals (EDCs) and their interactions with steroid hormone receptors like AR may cause disruption of normal endocrine function as well as interfere with metabolic homeostasis, reproduction, developmental and behavioral functions. To identify the compounds that inhibit AR signaling, GeneBLAzer AR-UAS-bla-GripTite cell line (Invitrogen, Carlsbad, CA, USA) containing a beta-lactamase reporter gene under control of an Upstream Activator Sequence (UAS) stably integrated into HEK293 cells was used to screen the Tox21 10K compound library. The cytotoxicity of the Tox21 compound library against the AR-bla cell line was tested in parallel by measuring the cell viability using CellTiter-Glo assay in the same wells.
Tox21 Assay Protocol Summary:
AR-bla cells were dispensed at 2,000 cells/5 uL of assay medium per well into black wall/clear-bottom 1536-well plates using a Multidrop Combi (ThermoFisher Scientific, Waltham, MA) dispenser. After the assay plates were incubated at a 37C and 5% CO2 for 4 hr, 23 nL of compounds dissolved in DMSO, positive controls or DMSO only was transferred to the assay plate by a Pintool station (Kalypsys, San Diego, CA), followed by addition of 1 uL of agonist (R1881) in culture medium using a Bioraptr Flying Reagent Dispenser (FRD) workstation (Beckman Coulter, Indianapolis, IN, USA). The plates were incubated at a 37C and 5% CO2 for 16 h. After 1 uL of LiveBLAzerTM B/G FRET substrate was added using a Bioraptr FRD, the plates were incubated at room temperature for 2 h and fluorescence intensity was measured by an Envision plate reader (PerkinElmer, Shelton, CT). For cell viability readout that measures cytotoxicity, 4 ul/well of CellTiter-Glo reagent was added into the assay plates using a Bioraptr FRD. After 30 min incubation at room temperature, the luminescence intensity in the plates was measured using a ViewLux (PerkinElmer) plate reader.
Potency is the fitted concentration of half-maximal effect.

Compound	Potency
CC1(C)O[C@@H]2C[C@H]3[C@@H]4C[C@H](F)C5=CC(=O)C=C[C@]5(C)[C@@]4(F)[C@@H](O)C[C@]3(C)[C@]2(C(=O)CO)O1	inactive
O=C(O)c1cc(=O)[nH]c(=O)[nH]1	inactive
COc1ccc(C(=O)c2ccccc2O)c(O)c1	inactive
CCCCCC1C(=O)CCC1CC(=O)OC (stereo not given)	inactive
CCCOCCO	inactive
O=C(O)c1ccc(O)cc1	inactive
CCOC(=O)C(C)Oc1ccc(Oc2cnc3cc(Cl)ccc3n2)cc1 (stereo not given)	inactive
CC/C=C\C/C=C\C/C=C\CCCCCCCC(=O)O	inactive
CCCN1C=CN(C)C1	inactive
FC(F)(F)C(Cl)Br (stereo not given)	inactive
C[C@]12CC[C@@H]3c4ccc(O)cc4CC[C@H]3[C@@H]1CC[C@@H]2O	inactive
OCCNCCO	inactive
C=C[C@H]1CN2CC[C@H]1C[C@@H]2[C@@H](O)c1ccnc2ccc(OC)cc12	inactive
Nc1cc([N+](=O)[O-])ccc1C(=O)O	inactive
O=C(O)CCCC(=O)O	inactive
CNC[C@H](O)c1ccc(O)c(O)c1	inactive
CCCCCC=O	inactive
C=C1C[C@H]2[C@@H]3C=C(C)C4=CC(=O)CC[C@]4(C)[C@H]3CC[C@]2(C)[C@@]1(OC(C)=O)C(C)=O	inactive
COC(=O)CC(=O)OC	inactive
CCc1cccc2c3c([nH]c12)C(CC)(CC(=O)O)OCC3 (stereo not given)	inactive

Compound	Potency
C=CN1CCCC1=O	inactive
CCO[Si](CCCNC(N)=O)(OCC)OCC	inactive
NCCN	inactive
CC(C)=CCO	inactive
Cc1ccc2c(c1)C(=O)OC2=O	inactive
CC(C)[N+](C)(CCOC(=O)C1c2ccccc2Oc2ccccc21)C(C)C	inactive
CCCCCCOCCOCCO	inactive
OC[C@H]1O[C@@H]2O[C@H]3[C@H](O)[C@@H](O)[C@@H](O[C@H]4[C@H](O)[C@@H](O)[C@@H](O[C@H]5[C@H](O)[C@@H](O)[C@@H](O[C@H]6[C@H](O)[C@@H](O)[C@@H](O[C@H]7[C@H](O)[C@@H](O)[C@@H](O[C@H]1[C@H](O)[C@H]2O)O[C@@H]7CO)O[C@@H]6CO)O[C@@H]5CO)O[C@@H]4CO)O[C@@H]3CO	inactive
O=C(O)CCCCCCCCCCCC(=O)O	inactive
CC[C@]12CCCN3CCc4c(n(c5ccccc45)[C@@](O)(C(=O)OC)C1)[C@@H]32	inactive
C=CCNCC=C	inactive
O=S1(=O)CCCO1	inactive
CC(=O)OC(C)C	inactive
c1ccc2ncccc2c1	inactive
c1ccc2c(c1)ccc1ncccc12	inactive
CN(Cc1cnc2nc(N)nc(N)c2n1)c1ccc(C(=O)N[C@@H](CCC(=O)O)C(=O)O)cc1	75.6 nM (active)
O=C(CCCN1CCC(O)(c2ccc(Cl)cc2)CC1)c1ccc(F)cc1	inactive
O=C(O)COCCN1CCN(C(c2ccccc2)c2ccc(Cl)cc2)CC1 (stereo not given)	inactive
Cc1ccc(N)c([N+](=O)[O-])c1	inactive
Cc1ccc(S(=O)(=O)O)cc1C	inactive
